From PubChem BioAssay (NCI)
About 79,000 compounds went through this panel and 15% of them were active in at least one assay; those are over-represented in the sample as a whole. Rule as the data show it: active = growth inhibition above about 70%; inactive = the rest. Where a SMILES comes first, the peptide text is derived from it. The star is where a group is joined. Boc = CC(C)(C)OC(=O)*

Tests used:
[1] = NCI Yeast Anticancer Drug Screen. Data for the rad50 strain (AID 155);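 also: 0% = growth of vehicle-only cultures of the same strain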; conditions: S. cerevisiae rad50 strain growth inhibition; at 50.0 µM; hits give high values
Procedure, shortened: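 Vehicle-treated cultures provide the reference for the growth inhibition reported for compound-exposed, repair-deficient yeast.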

[2] = NCI Yeast Anticancer Drug Screen. Data for the mec2-1 strain (AID 157); conditions: S. cerevisiae mec2-1 strain, at 50.0 µM, hits give high values
Procedure, shortened: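 Mutant yeast (mec2-1) grown with compound; growth inhibition relative to vehicle control reported.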

[3] = NCI Yeast Anticancer Drug Screen. Data for the sgs1 mgt1 strain (AID 161);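 also: 0% = growth of cultures given vehicle only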; conditions: S. cerevisiae sgs1 mgt1 strain, at 50.0 µM, hits give high values
Procedure, shortened: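 Growth of a repair-deficient yeast mutant was monitored after compound treatment and expressed as inhibition relative to vehicle-treated cultures.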

[4] = NCI Yeast Anticancer Drug Screen. Data for the cln2 rad14 strain (AID 165);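 also: 0% = growth equal to vehicle treated cultures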; conditions: S. cerevisiae cln2 rad14 strain, at 50.0 µM, hits give high values
Procedure, shortened: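 Readout is yeast growth inhibition versus vehicle-treated controls, using a strain with cln2 and rad14 alterations exposed to compound.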

[5] = NCI Yeast Anticancer Drug Screen. Data for the bub3 strain (AID 167); conditions: S. cerevisiae bub3 mutant strain, at 50.0 µM, hits give high values
Procedure, shortened: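 Mutant yeast screening strain plus compound; vehicle-treated cultures serve as the 0% inhibition reference.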

[6] = NCI Yeast Anticancer Drug Screen. Data for the mlh1 rad18 strain (AID 175); conditions: S. cerevisiae mlh1 rad18 strain growth inhibition; at 50.0 µM; hits give high values
Procedure, shortened: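 Genetically defined yeast (DNA repair-deficient) exposed to compounds; growth inhibition determined relative to vehicle.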

Measured: growth inhibition

CCOC(=O)CN=NNc1ccccc1C(C)=O
inactive: [1] 21.4% | [2] 7.45% | [3] 10.9% | [4] -3.3% | [5] 3.05% | [6] 38.4%

Nc1nc(N)[n+]([O-])c(N)c1NCO
inactive: [1] -4.85% | [2] 2.9% | [3] -40% | [4] -50.8% | [5] -14% | [6] -25.3%

O=C(ON(Cc1ccccc1)Cc1ccccc1)c1ccccc1
inactive: [1] -7.8% | [2] 1.95% | [3] 20.4% | [4] -14.8% | [5] 28.1% | [6] 10.8%

CCCC(=O)Nc1cn(COC)c(C(=O)N2C[C@@H]3C[C@]34C2=CC(=O)c2[nH]cc(C)c24)n1
inactive: [1] 28.2% | [2] 20.4% | [3] 34.4% | [4] 14.2% | [5] 26.2% | [6] 50.8%

N#CCCn1ncc(C#N)c1N
inactive: [1] 3.4% | [2] -7.95% | [3] -1.5% | [4] -38.5% | [5] -2.5% | [6] 8.5%

COC(=O)C(Cc1c[nH]c2ccccc12)NC(=O)C(Cc1c[nH]c2ccccc12)NC(=O)C(Cc1c[nH]c2ccccc12)NC(=O)C(Cc1c[nH]c2ccccc12)NC(=O)OC(C)(C)C (centres undefined) (Boc-WWWW-OMe; configuration not given here)
inactive: [1] 3.35% | [2] -4.65% | [3] -2.05% | [4] 23.4% | [5] 4.65% | [6] 6.2%

O=Cc1ccc(C=O)cc1
inactive: [1] 22.6% | [2] -3.35% | [3] 26.9% | [4] 11.9% | [5] 14.2% | [6] 32.5%

ClC12CCC(Cl)(CC1)CC2
inactive: [1] 10.5% | [2] 0.65% | [3] -3.95% | [4] -50.6% | [5] -10.7% | [6] -7.95%

COc1cc2c(cc1OC)C1(CCCl)C3CC4C(=CCOC5CC(=O)N2C1C54)CN3C(=O)Cc1ccccc1 (centres undefined)
inactive: [1] 40.2% | [2] 4.95% | [3] 16.4% | [4] 11.2% | [5] 5.9% | [6] 23.6%

Cc1cc2nc(/C(C#N)=C/c3cc(Cl)cc(Cl)c3O)[nH]c2cc1C
inactive: [1] 16.2% | [2] 22.4% | [3] 33% | [4] 28.1% | [5] 19.4% | [6] -3.35%

CC(C)C1OC2OCCCC2C(C(C)C)O1 (centres undefined)
inactive: [1] 17.2% | [2] -5.85% | [3] 8.15% | [4] -11.9% | [5] -22.1% | [6] 11%

[O-][n+]1c(CN2CCCCC2)nc2cccc3c2c1-c1ccccc1-3
inactive: [1] 33.4% | [2] 12.3% | [3] -3.5% | [4] -8.55% | [5] 20.6% | [6] 13.1%

CC(=O)N(C1CCCCC1)C1CCCCC1
inactive: [1] 30.2% | [2] 20.6% | [3] 13.4% | [4] -2.05% | [5] -2.2% | [6] 45%

CC(=O)Nc1cc2c(cc1Br)Cc1cc(Br)ccc1-2
inactive: [1] -4.15% | [2] -4.1% | [3] -8.2% | [4] -4.5% | [5] 1.1% | [6] -14.2%

Nc1cccc(/C=C(/C(=O)O)c2ccc(Cl)cc2)c1
inactive: [1] 3.4% | [2] -4.45% | [3] -7.3% | [4] -38.9% | [5] -15.6% | [6] 0.15%

Cn1c(=O)c(C#N)c2n(C)c3ccccc3n2c1=O
inactive: [1] 64.8% | [2] 17.4% | [3] 13.8% | [4] 2.25% | [5] -36.1% | [6] -0.15%

CCOC(CNCc1ccncc1)OCC
inactive: [1] -19.8% | [2] -20.3% | [3] -26.8% | [4] 4.9% | [5] -31% | [6] -10.9%

O=C(O)C12CCCC(CCC1)C2
inactive: [1] -2.2% | [2] 1.05% | [3] -3.8% | [4] -4.35% | [5] -0.2% | [6] -0.55%

CCN(CC)CCNC(=O)Nc1ccc(OC)cc1
inactive: [1] 2.15% | [2] 24% | [3] 13.8% | [4] -0.05% | [5] 32.8% | [6] 7.65%

Nc1c(Cl)ncnc1Nc1cccc(C(F)(F)F)c1
inactive: [1] 9.9% | [2] 38.4% | [3] 53.1% | [4] 10.1% | [5] 41.6% | [6] 66.5%

Cc1cc(=O)[nH]c(NN2C(Cl)C(=O)C2c2cccc(Cl)c2)n1 (centres undefined)
inactive: [1] -5.85% | [2] -34.1% | [3] -9.4% | [4] 2.6% | [5] -10.5% | [6] -33%

CC12CCC3C(CCC4CC(O)(C(=O)O)CC43C)C1CCC2O (centres undefined)
inactive: [1] -16.9% | [2] -3.05% | [3] -19.9% | [4] 5.15% | [5] -7.55% | [6] -19.3%

CCOC(=O)CCC(C)(C#N)c1ccccc1 (centres undefined)
inactive: [1] -2.35% | [2] 0.65% | [3] 2.5% | [4] -9.1% | [5] 5.75% | [6] -0.05%

CC1CC(=O)c2cc3oc(=O)n(C)c3cc21 (centres undefined)
inactive: [1] -3.4% | [2] -4.15% | [3] -6.2% | [4] -20.5% | [5] 19.2% | [6] -0.45%

CCN1CC(O)c2cc(N=NC(N)=O)c(O)cc21 (centres undefined)
inactive: [1] -3.3% | [2] 14.9% | [3] 3.1% | [4] -8.85% | [5] 3.85% | [6] 23%

O=C1OCCC2(CCN(Cc3ccccc3)CC2)O1
inactive: [1] 11.2% | [2] 9.35% | [3] 25.4% | [4] -0.3% | [5] -1.45% | [6] 24.3%

O=c1nc(NO)cnn1C1OC(CO)C(O)C1O (centres undefined)
inactive: [1] 13.7% | [2] -0.2% | [3] 16.4% | [4] -26.4% | [5] -11.8% | [6] 11.7%

CC12CC3CC/C(=N\O)C(C1)C3(N1CCOCC1)C/C2=N/O (centres undefined)
inactive: [1] -22.2% | [2] -16.7% | [3] -10.2% | [4] 0.3% | [5] -14.8% | [6] 8.8%

C=C(C)COC1CCCCO1 (centres undefined)
inactive: [1] -3.75% | [2] -15.1% | [3] -36.7% | [4] 14.7% | [5] -42.3% | [6] -39.1%

Cc1ccc(NC(=O)/C(CC(=O)c2c[n+](=O)c3ccccc3n2O)=N\NC(=O)C[n+]2ccccc2)cc1
inactive: [1] 14.1% | [2] -1.25% | [3] -1.75% | [4] 24.8% | [5] 20.3% | [6] -0.85%

COc1ccc(C(=O)N=C(N)n2nc(C)cc2C)cc1
inactive: [1] -37.8% | [2] -1.35% | [3] -1% | [4] -16.1% | [5] 31.9% | [6] -0.75%

C/C=C(\C(=C\C)c1ccc(OC(=O)c2ccccc2)c(C2CCCCC2)c1)c1ccc(O)c(C2CCCCC2)c1
inactive: [1] 49% | [2] 34.5% | [3] 44.9% | [4] 30.4% | [5] 2.95% | [6] 45.8%

Cn1c(COc2ccc(/C=N\NC(=O)c3ccc(C(=O)N/N=C/c4ccc(OCc5c[n+]6ccccc6n5C)cc4)cc3)cc2)c[n+]2ccccc12
inactive: [1] -5% | [2] 3.5% | [3] -2.85% | [4] 26.7% | [5] 1.6% | [6] -36.8%

CC(C)CCc1n[nH]c(=O)n1/N=C\c1ccccc1
inactive: [1] -4.25% | [2] -9.35% | [3] -0.05% | [4] -10.6% | [5] 19.1% | [6] 26.6%

CN(CCCO)CCCO
inactive: [1] 5.9% | [2] -2.4% | [3] 0.7% | [4] 3.35% | [5] 1.85% | [6] -0.85%

CCN(CC)CC(O)c1ccc2ccccc2c1 (centres undefined)
inactive: [1] 47.6% | [2] 13.2% | [3] 25.8% | [4] -21.2% | [5] 22.4% | [6] 40.9%

c1ccc(CCc2ccncc2)cc1
inactive: [1] -3.05% | [2] -22.6% | [3] -8.35% | [4] -26.5% | [5] 3.6% | [6] -13.3%

Nc1ccc2ncc(NCc3ccc(F)cc3)nc2c1
inactive: [1] -4% | [2] -25.9% | [3] -25.6% | [4] 18.1% | [5] 3.4% | [6] 5.15%

Cc1[nH]c2nccn2c(=O)c1CCCl
inactive: [1] 10.2% | [2] -14.7% | [3] 9.6% | [4] -13.2% | [5] -13.6% | [6] 7.1%

O=c1[nH]cnc2nc(N3CCN(c4ccccc4)CC3)sc12
inactive: [1] 18.8% | [2] 11.4% | [3] 19.8% | [4] -40.7% | [6] 23.4%

C/C(C=C1C(=O)NC(=S)NC1=O)=C\c1ccccc1
inactive: [1] 13.5% | [2] -2.55% | [3] 8.35% | [4] -4.55% | [6] 14.1%
